# Measured values reported in PubChem BioAssay (NCATS).
# Records with an inconclusive call do not appear. Where a call stands in place of a potency, no number is given. Activity calls are given as the source filed them. Calls follow the shape of the dose curve; as a rule, active = well fitted inhibition curve with a large enough effect; inconclusive = small, poorly fitted or top-dose-only effect; inactive = flat fitted curve, though single readings scatter.
# Test system: DFO2036
# Test: qHTS profiling for inhibitors of Plasmodium falciparum proliferation (AID 504749); also: nearly all actives have a fitted effect of over 60% in size
# Conditions: P. falciparum in erythrocytes, SYBR Green DNA, 72 h; series mostly up to 28.7 µM
# Method in brief: (§1)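 In a 72 h erythrocytic culture (37 C, humidified, 5% CO2) at 2.5% hematocrit and 0.3% starting parasitemia, compounds were tested; SYBR Green I in detergent lysis buffer stained parasite DNA overnight.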
# Potency is read from the fitted curve at half-maximal effect.
row,Structure (SMILES),Potency
1,C[C@H](N)Cc1ccccc1,inactive
2,C[C@]12C=CC(=O)C=C1CC[C@@H]1C2CC[C@]2(C)OC(=O)CCC12 (some centres not stated),inactive
3,OCC(O)[C@H]1O[C@@H]2O[C@H](C(Cl)(Cl)Cl)O[C@@H]2[C@H]1O (some centres not stated),inactive
4,CC1(C)[C@@H](C=C(Cl)Cl)[C@@H]1C(=O)OCc1c(F)c(F)cc(F)c1F,inactive
5,CC1(C)S[C@@H]2[C@H](N)C(=O)N2C1C(=O)O (some centres not stated),inactive
6,C=C1Nc2ccccc2C(=O)N1c1ccccc1C,inactive
7,CC1OC(O[C@H]2C[C@@H](O)[C@]3(CO)[C@@H]4C(CC[C@]3(O)C2)[C@@]2(O)CC[C@H](C3=CC(=O)OC3)[C@@]2(C)C[C@H]4O)C(O)C(O)C1O (some centres not stated),inactive
8,O=[N+]([O-])OC1CO[C@H]2C(O[N+](=O)[O-])COC12 (some centres not stated),inactive
9,CCOC(=O)/C=C(C)/C=C/CC(C)CCCC(C)C (configuration not stated),inactive
10,[S]=[Sb][S][Sb]=[S],inactive
11,CN1C2CCC1C(C(=O)O)C(OC(=O)c1ccccc1)C2 (configuration not stated),inactive
12,C[C@@H]1CC[C@H]2[C@@H](C)C(=O)O[C@@H]3OC4(C)CC[C@@H]1C32OO4 (some centres not stated),0.0071 µM (active)
13,Cc1ccc2c(c1)[C@@H]1CN(C)CC[C@H]1N2,inactive
14,Nc1nc(O)c(-c2ccccc2)o1,inactive
15,C=CC[N+]1(C)CCC23c4c5ccc(O)c4O[C@H]2C(=O)CC[C@@]3(O)C1C5 (some centres not stated),inactive
16,OC[C@@H](O)[C@H]1O[C@@H]2OC(C(Cl)(Cl)Cl)O[C@H]2[C@H]1O (some centres not stated),inactive
17,CCCCCCC(=O)O[C@H]1CC[C@H]2[C@@H]3CCC4CC(=O)C=C(C)[C@]4(C)[C@H]3CC[C@]12C (some centres not stated),inactive
18,Cc1cc(C)cc(C(=O)OC2CC3CCC(C2)N3C)c1 (configuration not stated),inactive
19,CCCN1CCCC2Cc3nc(N)ncc3CC21 (configuration not stated),inactive
20,COc1ccc2c3c1O[C@H]1[C@@H](O)C=C[C@H]4C(C2)NCCC341 (some centres not stated),inactive
21,CCCCCC(O)C1C(=O)OC(C)C(O)\C=C/C=C\C=C/C=C\C=C(\C)C(O)C(O)C(O)CC(O)CC(O)CC(O)CC(O)CC1O (configuration not stated),inactive
22,CCCCCc1cc(O)c2c(c1)OC(C)(C)C1CC=C(C)CC21 (configuration not stated),3.16 µM (active)

# Test system: DIV14
# Test: as above
# Conditions: P. falciparum in erythrocytes, SYBR Green DNA, 72 h; series mostly up to 28.7 µM
# Method in brief: as §1
row,Structure (SMILES),Potency
1,C[C@]12C=CC(=O)C=C1CC[C@@H]1C2CC[C@]2(C)OC(=O)CCC12 (some centres not stated),inactive
2,OCC(O)[C@H]1O[C@@H]2O[C@H](C(Cl)(Cl)Cl)O[C@@H]2[C@H]1O (some centres not stated),inactive
3,CC1(C)[C@@H](C=C(Cl)Cl)[C@@H]1C(=O)OCc1c(F)c(F)cc(F)c1F,inactive
4,CC1(C)S[C@@H]2[C@H](N)C(=O)N2C1C(=O)O (some centres not stated),inactive
5,C=C1Nc2ccccc2C(=O)N1c1ccccc1C,inactive
6,CC1OC(O[C@H]2C[C@@H](O)[C@]3(CO)[C@@H]4C(CC[C@]3(O)C2)[C@@]2(O)CC[C@H](C3=CC(=O)OC3)[C@@]2(C)C[C@H]4O)C(O)C(O)C1O (some centres not stated),inactive
7,O=[N+]([O-])OC1CO[C@H]2C(O[N+](=O)[O-])COC12 (some centres not stated),inactive
8,CCOC(=O)/C=C(C)/C=C/CC(C)CCCC(C)C (configuration not stated),inactive
9,[S]=[Sb][S][Sb]=[S],inactive
10,CN1C2CCC1C(C(=O)O)C(OC(=O)c1ccccc1)C2 (configuration not stated),inactive
11,C[C@@H]1CC[C@H]2[C@@H](C)C(=O)O[C@@H]3OC4(C)CC[C@@H]1C32OO4 (some centres not stated),0.0076 µM (active)
12,Cc1ccc2c(c1)[C@@H]1CN(C)CC[C@H]1N2,inactive
13,Nc1nc(O)c(-c2ccccc2)o1,inactive
14,C=CC[N+]1(C)CCC23c4c5ccc(O)c4O[C@H]2C(=O)CC[C@@]3(O)C1C5 (some centres not stated),inactive
15,OC[C@@H](O)[C@H]1O[C@@H]2OC(C(Cl)(Cl)Cl)O[C@H]2[C@H]1O (some centres not stated),inactive
16,CCCCCCC(=O)O[C@H]1CC[C@H]2[C@@H]3CCC4CC(=O)C=C(C)[C@]4(C)[C@H]3CC[C@]12C (some centres not stated),inactive
17,Cc1cc(C)cc(C(=O)OC2CC3CCC(C2)N3C)c1 (configuration not stated),7.57 µM (active)
18,CCCN1CCCC2Cc3nc(N)ncc3CC21 (configuration not stated),inactive
19,COc1ccc2c3c1O[C@H]1[C@@H](O)C=C[C@H]4C(C2)NCCC341 (some centres not stated),inactive
20,CCCCCC(O)C1C(=O)OC(C)C(O)\C=C/C=C\C=C/C=C\C=C(\C)C(O)C(O)C(O)CC(O)CC(O)CC(O)CC(O)CC1O (configuration not stated),inactive
21,CCCCCc1cc(O)c2c(c1)OC(C)(C)C1CC=C(C)CC21 (configuration not stated),1.51 µM (active)

# Test system: DIV17
# Test: as above
# Conditions: P. falciparum in erythrocytes, SYBR Green DNA, 72 h; series mostly up to 28.7 µM
# Method in brief: as §1
row,Structure (SMILES),Potency
1,C[C@]12C=CC(=O)C=C1CC[C@@H]1C2CC[C@]2(C)OC(=O)CCC12 (some centres not stated),inactive
2,OCC(O)[C@H]1O[C@@H]2O[C@H](C(Cl)(Cl)Cl)O[C@@H]2[C@H]1O (some centres not stated),inactive
3,CC1(C)[C@@H](C=C(Cl)Cl)[C@@H]1C(=O)OCc1c(F)c(F)cc(F)c1F,inactive
4,CC1(C)S[C@@H]2[C@H](N)C(=O)N2C1C(=O)O (some centres not stated),inactive
5,C=C1Nc2ccccc2C(=O)N1c1ccccc1C,inactive
6,CC1OC(O[C@H]2C[C@@H](O)[C@]3(CO)[C@@H]4C(CC[C@]3(O)C2)[C@@]2(O)CC[C@H](C3=CC(=O)OC3)[C@@]2(C)C[C@H]4O)C(O)C(O)C1O (some centres not stated),inactive
7,O=[N+]([O-])OC1CO[C@H]2C(O[N+](=O)[O-])COC12 (some centres not stated),inactive
8,CCOC(=O)/C=C(C)/C=C/CC(C)CCCC(C)C (configuration not stated),inactive
9,[S]=[Sb][S][Sb]=[S],inactive
10,CN1C2CCC1C(C(=O)O)C(OC(=O)c1ccccc1)C2 (configuration not stated),inactive
11,C[C@@H]1CC[C@H]2[C@@H](C)C(=O)O[C@@H]3OC4(C)CC[C@@H]1C32OO4 (some centres not stated),0.0095 µM (active)
12,Cc1ccc2c(c1)[C@@H]1CN(C)CC[C@H]1N2,inactive
13,Nc1nc(O)c(-c2ccccc2)o1,inactive
14,C=CC[N+]1(C)CCC23c4c5ccc(O)c4O[C@H]2C(=O)CC[C@@]3(O)C1C5 (some centres not stated),inactive
15,OC[C@@H](O)[C@H]1O[C@@H]2OC(C(Cl)(Cl)Cl)O[C@H]2[C@H]1O (some centres not stated),inactive
16,CCCN1CCCC2Cc3nc(N)ncc3CC21 (configuration not stated),inactive
17,COc1ccc2c3c1O[C@H]1[C@@H](O)C=C[C@H]4C(C2)NCCC341 (some centres not stated),inactive
18,CCCCCC(O)C1C(=O)OC(C)C(O)\C=C/C=C\C=C/C=C\C=C(\C)C(O)C(O)C(O)CC(O)CC(O)CC(O)CC(O)CC1O (configuration not stated),inactive
19,CCCCCc1cc(O)c2c(c1)OC(C)(C)C1CC=C(C)CC21 (configuration not stated),1.51 µM (active)
